We go through five molecules from the supplement of paper PMC4022240.

± gives the standard deviation.

Experiment in all cases: peptide microarray binding signal (635 nm), min-max normalized on array (fraction of array maximum); higher = stronger binding
Conditions in all cases: peptide region: H2B 17-29

The target in experiment [1] is T1, HaloTag-ATRX ADD domain (163-292).
T1 chain: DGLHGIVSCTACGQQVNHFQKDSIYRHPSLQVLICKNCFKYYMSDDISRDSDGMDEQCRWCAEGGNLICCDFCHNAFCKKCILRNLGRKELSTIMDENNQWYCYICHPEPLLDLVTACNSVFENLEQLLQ
As to the method: (§1)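 Histone 13-mer peptides were synthesized as cellulose conjugates with a C-terminal 20-atom PEG linker and printed in triplicate on nitrocellulose. The sequence given is the unmodified backbone; PTMs (Kme1/2/3, Kac, Sph/Tph, Rme/Rme2a/Rme2s, Rcit) are listed in the label and the 'peptide modifications' condition. Slides were probed at 4 °C for 1 h with biotin-labelled (HQ)5-HaloTag reader fusions (ATRX-ADD, ING2-PHD) then streptavidin-Alexa647, or with rabbit histone antibodies then anti-rabbit Alexa647. The mean 635 nm signal of the triplicate spots was scaled 0-1 between the lowest and highest values on each array.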

Experiment [2] addresses HaloTag-ING2 PHD (mouse Ing2 200-280). On the procedure: as §1
For experiment [3], the target named is anti-H3K4me3 antibody ab8580. As to the method: as §1
The target of experiment [4] is anti-H3K9me3 antibody ab8898. As to the method: as §1
[5] abbreviates: peptide modifications: H2BK20ac H2BK24ac H2BK27ac H2BK28ac, binder concentration: 1:2,000 dilution.
Where [6] appears, read: peptide modifications: H2BK20ac H2BK24ac H2BK27ac H2BK28ac, binder concentration: 1:10,000 dilution.
The mark [7] stands for this setting: binder concentration: 1:2,000 dilution.
Where [8] appears, read: binder concentration: 1:10,000 dilution.
[9] abbreviates: peptide modifications: H2BK20ac H2BK23ac H2BK27ac, binder concentration: 1:2,000 dilution.
[10] abbreviates: peptide modifications: H2BK20ac H2BK23ac H2BK27ac, binder concentration: 1:10,000 dilution.
Setting [11] is: peptide modifications: H2BK20ac H2BK23ac H2BK27ac H2BK28ac, binder concentration: 1:2,000 dilution.
Where [12] appears, read: peptide modifications: H2BK20ac H2BK23ac H2BK27ac H2BK28ac, binder concentration: 1:10,000 dilution.
Setting [13] is: peptide modifications: H2BK20ac H2BK23ac, binder concentration: 1:2,000 dilution.
[14] abbreviates: peptide modifications: H2BK20ac H2BK23ac, binder concentration: 1:10,000 dilution.

For the molecule AVTKAQKKDGKKR [H2B 17-29 A V T Kac A Q K Kac D G Kac Kac R], the “peptide microarray binding signal” value in experiment [1] (peptide modifications: H2BK20ac H2BK24ac H2BK27ac H2BK28ac, binder concentration: 50 nM) worked out at 0.00276 ± 5.2e-05; in experiment [1] (peptide modifications: H2BK20ac H2BK24ac H2BK27ac H2BK28ac, binder concentration: 500 nM), 0.00419 ± 0.00026; in experiment [2] (peptide modifications: H2BK20ac H2BK24ac H2BK27ac H2BK28ac, binder concentration: 10 nM), 0.00436 ± 0.00021; in experiment [2] (peptide modifications: H2BK20ac H2BK24ac H2BK27ac H2BK28ac, binder concentration: 100 nM), 0.00489 ± 0.00035; in experiment [3] (setting [5]) it was 0.000472 ± 1.7e-05; in experiment [3] (setting [6]) it was 0.000856 ± 8.9e-06. Besides, the “peptide microarray binding signal” value is 0.000468 ± 1.8e-05 in experiment [4] (setting [5]) and 0.000692 ± 7.3e-06 in experiment [4] (setting [6]).
In the case of AVTKAQKKDGKKR [H2B 17-29 A V T K A Q K K D G K K R], the “peptide microarray binding signal” value came to 0.00972 ± 0.00026 in experiment [1] (binder concentration: 50 nM); 0.0111 ± 0.00017 in experiment [1] (binder concentration: 500 nM); 0.0152 ± 0.0002 in experiment [2] (binder concentration: 10 nM); 0.00666 ± 0.00025 in experiment [2] (binder concentration: 100 nM); 0.0021 ± 7.2e-05 in experiment [3] (setting [7]); 0.00428 ± 3.3e-05 in experiment [3] (setting [8]). For the same molecule, the “peptide microarray binding signal” value in experiment [4] (setting [7]) turned out to be 0.00118 ± 1.6e-05; in experiment [4] (setting [8]), 0.00421 ± 8.6e-05.
For AVTKAQKKDGKKR [H2B 17-29 A V T Kac A Q Kac K D G Kac K R], the “peptide microarray binding signal” value in experiment [1] (peptide modifications: H2BK20ac H2BK23ac H2BK27ac, binder concentration: 50 nM) worked out at 0.00646 ± 0.00075; in experiment [1] (peptide modifications: H2BK20ac H2BK23ac H2BK27ac, binder concentration: 500 nM) it was 0.00214 ± 0.00028; in experiment [2] (peptide modifications: H2BK20ac H2BK23ac H2BK27ac, binder concentration: 10 nM) it was 0.00585 ± 0.00024; in experiment [2] (peptide modifications: H2BK20ac H2BK23ac H2BK27ac, binder concentration: 100 nM), 0.000992 ± 4.7e-05; in experiment [3] (setting [9]), 0.000189 ± 5.4e-06; in experiment [3] (setting [10]), 0.0016 ± 0.00014. Moreover, the “peptide microarray binding signal” value stood at 0.000664 ± 5.2e-05 in experiment [4] (setting [9]) and 0.001211 ± 1.2e-05 in experiment [4] (setting [10]).
With AVTKAQKKDGKKR [H2B 17-29 A V T Kac A Q Kac K D G Kac Kac R], the “peptide microarray binding signal” value in experiment [1] (peptide modifications: H2BK20ac H2BK23ac H2BK27ac H2BK28ac, binder concentration: 50 nM) was determined as 0.00414 ± 0.00019; in experiment [1] (peptide modifications: H2BK20ac H2BK23ac H2BK27ac H2BK28ac, binder concentration: 500 nM), 0.00762 ± 0.00011; in experiment [2] (peptide modifications: H2BK20ac H2BK23ac H2BK27ac H2BK28ac, binder concentration: 10 nM), 0.00913 ± 0.00015; in experiment [2] (peptide modifications: H2BK20ac H2BK23ac H2BK27ac H2BK28ac, binder concentration: 100 nM), 0.0159 ± 0.00082; in experiment [3] (setting [11]), 0.00168 ± 6.8e-05; in experiment [3] (setting [12]), 0.0024 ± 4.3e-05. For the same molecule, the “peptide microarray binding signal” value is 0.000861 ± 5.4e-05 in experiment [4] (setting [11]) and 0.000923 ± 9.6e-06 in experiment [4] (setting [12]).
For AVTKAQKKDGKKR [H2B 17-29 A V T Kac A Q Kac K D G K K R], the “peptide microarray binding signal” value was found to be 0.00492 ± 0.00049 in experiment [1] (peptide modifications: H2BK20ac H2BK23ac, binder concentration: 50 nM); 0.002 ± 0.0004 in experiment [1] (peptide modifications: H2BK20ac H2BK23ac, binder concentration: 500 nM); 0.00477 ± 0.00013 in experiment [2] (peptide modifications: H2BK20ac H2BK23ac, binder concentration: 10 nM); 0.00333 ± 0.00048 in experiment [2] (peptide modifications: H2BK20ac H2BK23ac, binder concentration: 100 nM); 0.000321 ± 3.2e-05 in experiment [3] (setting [13]); 0.00097 ± 7e-05 in experiment [3] (setting [14]). Besides, the entries for the “peptide microarray binding signal” value in experiment [4] (setting [13]) and in experiment [4] (setting [14]) were 0.000408 ± 6.9e-06 and 0.000634 ± 1.2e-05, respectively.
